The source of these data is ChEMBL document CHEMBL3988442, “University of Dundee, Small-Polar-MMV Screening Library” (2021).

Holding throughout (design): scale not given: direction of the effect not stated beside the values
Assay [1] addresses Protein translocase subunit SecA (Escherichia coli (strain K12)) (UniProt P10408). Kind of assay: Assay to Identify E. coli SecA ATPase Inhibitors. It is filed as functional. The note with it: 30 µM.
Assay [2] deals with T1, Ubiquitin-activating enzyme e1, putative (Leishmania donovani (strain BPK282A1)) (UniProt E9BSI1).
T1 sequence (whole entry): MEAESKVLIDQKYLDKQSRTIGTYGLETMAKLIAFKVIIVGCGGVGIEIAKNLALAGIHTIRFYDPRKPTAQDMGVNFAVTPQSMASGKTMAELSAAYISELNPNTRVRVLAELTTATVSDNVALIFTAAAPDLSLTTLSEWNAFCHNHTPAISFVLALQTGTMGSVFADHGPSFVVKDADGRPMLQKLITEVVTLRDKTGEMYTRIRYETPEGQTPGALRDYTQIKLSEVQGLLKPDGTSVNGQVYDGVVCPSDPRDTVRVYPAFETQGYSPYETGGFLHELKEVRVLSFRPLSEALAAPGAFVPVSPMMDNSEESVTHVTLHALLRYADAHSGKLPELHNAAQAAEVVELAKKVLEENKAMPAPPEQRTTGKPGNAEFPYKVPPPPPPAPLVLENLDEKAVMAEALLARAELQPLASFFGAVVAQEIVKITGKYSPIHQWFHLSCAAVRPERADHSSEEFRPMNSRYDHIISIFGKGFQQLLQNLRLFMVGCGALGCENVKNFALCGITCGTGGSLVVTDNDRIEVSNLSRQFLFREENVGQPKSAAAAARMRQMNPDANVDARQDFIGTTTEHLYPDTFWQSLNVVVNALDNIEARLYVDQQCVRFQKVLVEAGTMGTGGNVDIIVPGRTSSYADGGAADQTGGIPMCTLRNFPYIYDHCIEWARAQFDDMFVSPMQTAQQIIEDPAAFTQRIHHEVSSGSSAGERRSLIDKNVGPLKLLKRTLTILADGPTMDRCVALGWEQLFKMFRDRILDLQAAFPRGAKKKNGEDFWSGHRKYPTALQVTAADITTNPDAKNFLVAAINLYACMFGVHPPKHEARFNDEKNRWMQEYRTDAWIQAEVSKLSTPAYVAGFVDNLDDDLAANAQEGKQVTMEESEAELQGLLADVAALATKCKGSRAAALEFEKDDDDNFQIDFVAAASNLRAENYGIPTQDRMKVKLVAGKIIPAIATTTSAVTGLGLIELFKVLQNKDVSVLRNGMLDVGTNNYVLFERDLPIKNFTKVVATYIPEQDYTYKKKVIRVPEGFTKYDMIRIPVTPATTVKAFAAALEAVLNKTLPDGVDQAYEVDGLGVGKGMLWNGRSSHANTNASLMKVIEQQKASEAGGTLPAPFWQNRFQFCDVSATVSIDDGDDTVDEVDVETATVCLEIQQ
As to the kind of experiment: Leishmania donovani Ubiquitin Activating Enzyme (LdE1). Format: functional. Conditions: 30 µM.

For assay [3], the target named is AMP-activated protein kinase, AMPK (Homo sapiens) (UniProt P54646+O43741+P54619+Q9UGJ0+Q9Y478+Q13131+Q9UGI9). As to the kind of experiment: AMP-dependent Kinase enzyme assay. An in vitro enzyme assay that detects ADP turnover that is directly proportional to AMPK activity. This uses naive AMPK that is activated during the assay with MK-8722. It is filed as functional. The note with it: 30 µM.

The target in assay [4] is Sialic acid-binding Ig-like lectin 9 (Homo sapiens) (UniProt Q9Y336). Kind of assay: Hs-Siglec9 ALPHAscreen SOP 20170721. Conditions: 10 µM. (In general: Alpha assays give light when donor and acceptor beads are brought close together.)
Sequence of Sialic acid-binding Ig-like lectin 9 (Homo sapiens) (Q9Y336 whole entry): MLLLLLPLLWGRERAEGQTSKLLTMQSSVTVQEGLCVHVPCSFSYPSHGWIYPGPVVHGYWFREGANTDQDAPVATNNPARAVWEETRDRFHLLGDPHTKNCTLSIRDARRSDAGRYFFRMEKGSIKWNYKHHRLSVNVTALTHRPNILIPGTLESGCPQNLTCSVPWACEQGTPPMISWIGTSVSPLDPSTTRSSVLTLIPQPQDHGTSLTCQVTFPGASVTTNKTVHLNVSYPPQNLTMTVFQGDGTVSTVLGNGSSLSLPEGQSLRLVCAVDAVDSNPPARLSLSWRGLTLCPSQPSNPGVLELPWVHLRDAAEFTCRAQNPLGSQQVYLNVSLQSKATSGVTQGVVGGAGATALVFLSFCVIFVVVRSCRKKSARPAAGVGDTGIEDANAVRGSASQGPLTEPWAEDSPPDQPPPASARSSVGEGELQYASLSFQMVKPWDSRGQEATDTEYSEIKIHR
The subject of assay [5] is Trypanosoma cruzi. As to the kind of experiment: Trypanosoma cruzi phosphomannomutase and mannose-1-phosphate guanylyltransferase assay. The note with it: 10 µM. Format: functional.
In assay [6] the target is T2, Arginase-2, mitochondrial (Homo sapiens) (UniProt P78540).
T2 sequence (whole entry): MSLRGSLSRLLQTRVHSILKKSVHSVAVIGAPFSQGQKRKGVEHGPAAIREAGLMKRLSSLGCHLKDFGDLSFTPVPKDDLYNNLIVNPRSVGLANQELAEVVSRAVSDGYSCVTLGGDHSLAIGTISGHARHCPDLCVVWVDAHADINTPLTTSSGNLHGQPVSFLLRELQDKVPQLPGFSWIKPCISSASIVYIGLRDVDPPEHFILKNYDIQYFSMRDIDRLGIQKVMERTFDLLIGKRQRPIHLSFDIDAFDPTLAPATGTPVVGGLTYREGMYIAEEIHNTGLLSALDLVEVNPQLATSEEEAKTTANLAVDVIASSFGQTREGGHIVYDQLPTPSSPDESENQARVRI
Kind of assay: in vitro enzyme assay to detect the production of urea directly proportional to the activity of Arginase II. Also: in the data most compounds retested in dose-response had high values. Format: functional. The note with it: 33.3 µM.

For assay [7], the target named is T3, Proteasome subunit beta (Trypanosoma cruzi) (UniProt O96673).
T3 sequence (whole entry): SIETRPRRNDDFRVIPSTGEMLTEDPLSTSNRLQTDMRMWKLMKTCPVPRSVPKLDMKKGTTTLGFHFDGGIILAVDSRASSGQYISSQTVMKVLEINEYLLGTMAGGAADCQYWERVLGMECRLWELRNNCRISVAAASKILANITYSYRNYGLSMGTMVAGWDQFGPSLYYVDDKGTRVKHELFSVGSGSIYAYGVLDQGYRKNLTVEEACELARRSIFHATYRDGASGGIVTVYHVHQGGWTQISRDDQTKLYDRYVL
As to the kind of experiment: Trypanosoma cruzi proteasome chymotrypsin-like activity (TcProtChymo) assay. Also: in the data most compounds retested in dose-response had high values. The note with it: 9.37 µM. Format: functional.

The species named for assay [8] is Homo sapiens. Kind of assay: To identify inhibition of the IFN signalling (Jak-Stat) pathway via expression of an eGFP reporter gene under the control of an IFN-stimulated response element (ISRE) containing MxA promoter. Format: functional. The note with it: 30 µM.
Assay [9] addresses T4, Tyrosyl-tRNA synthetase, putative (Trypanosoma cruzi (strain CL Brener)) (UniProt Q4DSP6).
T4 sequence (whole entry): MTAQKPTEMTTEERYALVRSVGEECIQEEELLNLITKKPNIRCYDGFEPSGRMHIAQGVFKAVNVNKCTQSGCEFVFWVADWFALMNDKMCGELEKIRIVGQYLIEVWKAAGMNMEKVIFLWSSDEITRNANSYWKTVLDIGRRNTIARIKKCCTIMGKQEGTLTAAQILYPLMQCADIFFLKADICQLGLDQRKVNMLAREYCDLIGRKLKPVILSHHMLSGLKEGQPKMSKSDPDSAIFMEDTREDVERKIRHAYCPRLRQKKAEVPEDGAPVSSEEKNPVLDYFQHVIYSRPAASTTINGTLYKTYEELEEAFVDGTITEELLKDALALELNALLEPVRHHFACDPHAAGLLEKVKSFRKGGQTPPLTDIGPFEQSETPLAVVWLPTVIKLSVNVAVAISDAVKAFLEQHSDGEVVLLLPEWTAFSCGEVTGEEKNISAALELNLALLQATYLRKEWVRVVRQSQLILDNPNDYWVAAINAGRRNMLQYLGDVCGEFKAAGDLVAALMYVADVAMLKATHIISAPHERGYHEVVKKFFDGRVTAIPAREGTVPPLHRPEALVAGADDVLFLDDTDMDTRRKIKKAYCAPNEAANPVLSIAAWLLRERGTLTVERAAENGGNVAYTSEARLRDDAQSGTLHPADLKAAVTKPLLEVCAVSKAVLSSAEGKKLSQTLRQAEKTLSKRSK
Kind of assay: Trypanosoma cruzi tyrosyl tRNA synthetase (TcYRS) _High Tyrosine SOP. Also: in the data most compounds retested in dose-response had high values. It is filed as functional. Conditions: 30 µM.

Assay [10] concerns the target T4, Tyrosyl-tRNA synthetase, putative (Trypanosoma cruzi (strain CL Brener)). As to the kind of experiment: Trypanosoma cruzi tyrosyl tRNA synthetase (TcYRS) SOP. It is filed as functional. The note with it: 30 µM.
Assay [11] has as its target Chromo domain-containing protein 1 (Saccharomyces cerevisiae (strain ATCC 204508 / S288c) (Baker's yeast)) (UniProt P32657). Kind of assay: ScCHD-1 Enzyme Inhibition Assay. Also: in the data most compounds retested in dose-response had high values. It is filed as functional. Conditions: 30 µM.

For some assays here: Entries with a potency or affinity are not part of this list.

Sequence of Protein translocase subunit SecA (Escherichia coli (strain K12)) (P10408 whole entry): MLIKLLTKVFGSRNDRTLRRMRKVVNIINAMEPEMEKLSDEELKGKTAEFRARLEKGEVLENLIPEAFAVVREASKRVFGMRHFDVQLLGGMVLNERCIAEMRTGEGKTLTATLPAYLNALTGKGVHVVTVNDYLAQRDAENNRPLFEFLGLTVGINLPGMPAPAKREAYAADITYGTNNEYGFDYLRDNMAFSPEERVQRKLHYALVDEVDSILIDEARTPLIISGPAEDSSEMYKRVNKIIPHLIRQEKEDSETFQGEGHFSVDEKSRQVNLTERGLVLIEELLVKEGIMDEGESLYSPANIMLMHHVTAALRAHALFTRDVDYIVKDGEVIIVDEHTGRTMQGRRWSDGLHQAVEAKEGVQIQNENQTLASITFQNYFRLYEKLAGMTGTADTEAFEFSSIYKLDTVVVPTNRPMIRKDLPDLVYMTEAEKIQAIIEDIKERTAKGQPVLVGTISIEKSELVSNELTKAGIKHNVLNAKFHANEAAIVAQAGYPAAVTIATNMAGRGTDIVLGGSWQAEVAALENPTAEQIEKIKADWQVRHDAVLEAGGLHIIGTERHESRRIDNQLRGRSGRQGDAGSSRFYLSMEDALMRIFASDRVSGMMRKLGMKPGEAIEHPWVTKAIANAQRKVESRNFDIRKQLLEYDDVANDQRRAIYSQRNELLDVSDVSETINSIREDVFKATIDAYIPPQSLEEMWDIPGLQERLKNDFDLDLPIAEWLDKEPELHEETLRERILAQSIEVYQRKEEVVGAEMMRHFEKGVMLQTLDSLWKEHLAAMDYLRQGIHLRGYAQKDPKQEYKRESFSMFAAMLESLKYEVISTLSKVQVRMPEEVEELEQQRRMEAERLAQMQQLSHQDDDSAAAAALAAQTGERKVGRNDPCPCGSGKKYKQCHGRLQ
Sequence of Chromo domain-containing protein 1 (Saccharomyces cerevisiae (strain ATCC 204508 / S288c) (Baker's yeast)) (P32657 whole entry, the tested form may be a part): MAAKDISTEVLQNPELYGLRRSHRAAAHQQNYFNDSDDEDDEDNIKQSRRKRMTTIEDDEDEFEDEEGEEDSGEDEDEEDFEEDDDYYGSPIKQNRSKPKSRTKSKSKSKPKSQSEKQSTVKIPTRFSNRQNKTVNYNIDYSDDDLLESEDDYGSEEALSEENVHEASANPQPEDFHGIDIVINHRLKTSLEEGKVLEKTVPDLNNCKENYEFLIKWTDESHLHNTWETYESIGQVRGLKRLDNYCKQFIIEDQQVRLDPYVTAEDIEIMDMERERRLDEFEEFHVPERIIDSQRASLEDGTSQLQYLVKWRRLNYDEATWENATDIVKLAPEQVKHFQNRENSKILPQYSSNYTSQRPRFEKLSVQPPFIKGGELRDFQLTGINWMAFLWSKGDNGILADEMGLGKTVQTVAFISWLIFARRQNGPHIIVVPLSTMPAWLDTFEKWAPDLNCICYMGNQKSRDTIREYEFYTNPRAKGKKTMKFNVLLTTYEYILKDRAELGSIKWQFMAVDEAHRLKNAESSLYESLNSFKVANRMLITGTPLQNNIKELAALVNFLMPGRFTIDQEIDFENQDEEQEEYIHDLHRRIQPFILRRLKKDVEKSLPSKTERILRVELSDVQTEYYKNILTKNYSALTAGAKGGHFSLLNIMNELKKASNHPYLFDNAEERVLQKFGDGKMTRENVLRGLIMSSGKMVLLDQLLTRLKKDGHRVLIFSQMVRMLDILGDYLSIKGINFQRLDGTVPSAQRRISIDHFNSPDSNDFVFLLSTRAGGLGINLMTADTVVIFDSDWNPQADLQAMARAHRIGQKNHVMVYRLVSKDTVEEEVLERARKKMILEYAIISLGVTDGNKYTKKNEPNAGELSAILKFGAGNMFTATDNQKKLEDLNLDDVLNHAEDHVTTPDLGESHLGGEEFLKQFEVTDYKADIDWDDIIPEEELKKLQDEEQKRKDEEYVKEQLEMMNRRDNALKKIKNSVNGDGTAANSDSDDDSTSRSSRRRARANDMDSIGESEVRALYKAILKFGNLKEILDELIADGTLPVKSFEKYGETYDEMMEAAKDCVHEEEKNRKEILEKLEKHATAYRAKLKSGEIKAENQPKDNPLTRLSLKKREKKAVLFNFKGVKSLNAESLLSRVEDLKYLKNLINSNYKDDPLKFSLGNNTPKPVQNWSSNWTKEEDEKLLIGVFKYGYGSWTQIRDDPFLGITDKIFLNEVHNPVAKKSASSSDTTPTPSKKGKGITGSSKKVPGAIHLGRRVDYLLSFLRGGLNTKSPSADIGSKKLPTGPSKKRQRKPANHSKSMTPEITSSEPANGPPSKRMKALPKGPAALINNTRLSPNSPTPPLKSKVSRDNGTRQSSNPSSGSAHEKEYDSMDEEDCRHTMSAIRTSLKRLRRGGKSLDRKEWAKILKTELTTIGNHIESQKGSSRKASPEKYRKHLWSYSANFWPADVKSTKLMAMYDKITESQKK

For the compound `COc1ccc(CN2C[C@@H]3COC[C@]3(COc3cccnc3)C2)cc1`, the Percent Effect in assay [1] was -1.95%; in assay [2] it was 0%; in assay [3] it was 3.5%; in [4], -0.202%; in [5], 3.12%; in assay [6], -0.417%. Further, the Percent Effect in [7] was 4.14%; in assay [8], -15.2%; in assay [9], 0%; in assay [10], 6.1%; in assay [11], -0.593%.
In the case of `O=C(c1ccc2c(c1)COC2)N1CCC(Nc2cccnn2)CC1`, the Percent Effect in assay [1] is -4.96%; in [2], 13%; in assay [3], -6.23%; in [4] it was 11.4%; in assay [5] it was 5.06%; in assay [6], -3.56%. Further, the Percent Effect is 1.52% in assay [7]; 21.5% in assay [8]; 8.74% in assay [9]; 24.4% in assay [10]; -7.05% in [11].
Regarding `Cc1nc(C)n(CC2CCCN(CCc3ccccn3)C2)n1` (stereo not given), the Percent Effect in assay [1] is -8.02%; in [2], 13.9%; in assay [3], -5.61%; in [4], -6.83%; in [5], 2.36%; in assay [6], -1.07%. The Percent Effect was 1.2% in assay [7]; 3.25% in assay [8]; 3.12% in assay [9]; 15.2% in [10]; -36.4% in [11].
Regarding `CC(C)NS(=O)(=O)c1cc(C(=O)O)cc(-c2ccccc2CN(C)C)c1`, the Percent Effect is -5.51% in [1]; 0% in assay [2]; -1.94% in [3]; -2.62% in assay [4]; -6.16% in assay [5]; 4.22% in [6]. Moreover, the Percent Effect is 3% in [7]; 1.46% in [8]; 1.07% in assay [9]; 3.7% in [10]; -3.44% in assay [11].
Consider `Cc1cc(C)n(C2CN(CC(O)c3ccc(F)cc3)C2)n1` (stereo not given), for which the Percent Effect is -2.64% in assay [1]; -15.6% in assay [2]; -6.46% in assay [3]; 8.34% in assay [4]; 0.936% in [5]; -5.34% in assay [6]. Also, the Percent Effect was 12.3% in assay [7]; 4.19% in assay [8]; 6.8% in [9]; 12.2% in [10]; -6.46% in [11].
On to `COc1nc2c(cc1C(=O)N1C[C@H](N)C[C@H]1C(=O)NC(C)C)CCC2`, for which the Percent Effect in assay [1] was -3.3%; in assay [2], 18.1%; in assay [3], -10.6%; in assay [4], 9.06%; in assay [5], 6.51%; in assay [6], 8.83%. For the same compound, the Percent Effect was 16.3% in assay [7]; 9.52% in [8]; 6.32% in assay [9]; 15.4% in assay [10]; -4.1% in assay [11].
In the case of `O=C(Cn1ccnc1)N1C[C@@H]2CC[C@H](Oc3ccccc3)[C@@H]2C1`, the Percent Effect in assay [1] is -4.17%; in assay [2] it was 9.46%; in assay [3], 7.42%; in assay [4] it was -4.28%; in assay [5], 2.77%; in assay [6], -1.16%. Moreover, the Percent Effect in [7] was 16.2%; in assay [8], 12.3%; in [9] it was 3.23%; in assay [10], 11.7%; in assay [11], -11.8%.
As to `CCOc1ccccc1C(CC(=O)Nc1nc(C)cs1)NC(C)=O` (stereo not given), the Percent Effect in assay [1] was -1.09%; in assay [2], 5.26%; in [3], -0.999%; in assay [4], 0.981%; in assay [5], -2.63%; in assay [6] it was 4.21%. Further, the Percent Effect in assay [7] is 6.85%; in assay [8] it was 10.1%; in assay [9], 3.43%; in assay [10] it was 9.76%; in assay [11], -5.47%.
In the case of `O=C(NC1CC1)c1cc(NC(=O)N2CCCC(O)C2)ccc1Cl` (stereo not given), the Percent Effect is -1.73% in assay [1]; 11% in assay [2]; 1.28% in [3]; 3.66% in [4]; -5.36% in assay [5]; 1.6% in assay [6]. The Percent Effect in assay [7] is 16.4%; in assay [8], -0.927%; in assay [9] it was 6.25%; in assay [10], 13.6%; in [11], 1.44%.
For `Cc1nc(C)n(C2CCCN(C(=O)CCCOc3ccccc3)C2)n1` (stereo not given), the Percent Effect in assay [1] is -1.32%; in [2], 0%; in assay [3], 6.84%; in [4], 4.93%; in assay [5] it was 1.5%; in assay [6], -2.85%. Besides, the Percent Effect is -1.18% in [7]; -22.8% in assay [8]; 2.91% in assay [9]; 9.76% in [10]; -5.8% in assay [11].
